HT1080-NT tox – kills 2HG-producing HT-1080-NT fibrosarcoma cells. HT-1080-NT fibrosarcoma viability, CellTiter-Glo ATP luminescence, 48 h. Potency, µM (highest dose often 46.1 µM), hits mostly cytotoxic. actives 1.6% (n = 360,000). AID 686970;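 further: NT is the 2HG producing partner of a matched IDH1 knockdown line; nearly all actives have a fitted effect of over 55% in size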
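A 48-hour cytotoxicity screen used HT-1080-NT cells plated 2 hours before compound delivery. ATP-based CellTiter-Glo luminescence measured viability, normalized to DMSO and no-cell controls.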
HT1080 IDH1KD tx – HT-1080 IDH1 knockdown cell toxicity (counter line); actives 2% (n = 360,000); HT-1080 IDH1 knockdown viability, ATP luminescence, 48 h; AID 686971; Potency, µM (series often up to 46.1 µM), usual class: cytotoxic
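Assay cells: HT-1080 with IDH1 knockdown, 750 per well, RPMI/5% FBS. Exposure: 48 h at 37 °C following 2 h pre-incubation. Read: CellTiter-Glo luminescence; fitted concentration-response, curve class assigned.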
DT40 TDP1 no CPT – qHTS for Inhibitors of human tyrosyl-DNA phosphodiesterase 1 (TDP1): qHTS in cells in absence of CPT; DT40 Tdp1-/- hTDP1 cells, no CPT, ATP luminescence, 48 h; actives 15% (n = 420,000); Potency, µM (doses to about 46.2 µM), actives largely listed as inhibitors; further: nearly all actives have a fitted effect of over 55% in size
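Luminescent ATP content (CellTiter-Glo) served as the growth readout. Knockout chicken DT40 cells expressing human TDP1 were exposed to compounds without camptothecin for a minimum 48 hr at 37 °C.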
TDP1 cell CPT – DT40-hTDP1 cell growth loss with CPT; Potency, µM (series often up to 46.2 µM), usual class: inhibitors; AID 686979; actives 12% (n = 420,000); chicken DT40 Tdp1-/-;hTDP1 cells + 20 nM CPT, ATP luminescence, 48 h; further: nearly all actives have a fitted effect of over 55% in size
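Cell growth measured by CellTiter-Glo luminescence after a minimum 48 h, 37 C compound exposure with 20 nM CPT in Tdp1-knockout DT40 cells stably expressing hTDP1, seeded 400/well; qHTS titration format.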
IL-1B inflam inh – blocks inflammasome-driven IL-1 beta release. THP-1 LPS/ATP IL-1B secretion, AlphaLISA, 16 h; hits give low values. activity change, % at 57.5 µM. actives 4.7% (n = 360,000). AID 743279; in the data active means activity change below about -50%; inconclusive means mostly about -30% to -49%
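Secreted IL-1B measured by AlphaLISA bead assay after 16 h compound exposure of THP-1 cells; compounds (final up to 57.5 uM) added 1 h before LPS (250 ng/mL) and ATP (1.25 mM) stimulation; lower signal means less secretion.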
Numbers stand for hits; . = inactive; ? = inconclusive; / = no result shown; [ ] = another dose, or the depositor's remark. Rows were chosen to be rich in hits. Some 19% of all compounds tested hit in one or more screens of this group. Unless noted, the call rests on the fitted dose curve; in most records, active means well fitted curve in the direction sought with a large enough effect; inconclusive means small, poorly fitted or top-dose-only effect, or another doubt; inactive means no such curve, though single readings can be large; an effect the other way counts as inactive or inconclusive.

SMILES	HT1080-NT tox	HT1080 IDH1KD tx	DT40 TDP1 no CPT	TDP1 cell CPT	IL-1B inflam inh
O=C(CCCn1nnnc1CN1CCOCC1)N1CCC(c2ccc(F)cc2)C1 (configuration not stated)	?	?	?	.	?
Cc1ccc2[nH]c(O)c(N=NC(=O)CCc3ccccc3)c2c1Br	.	.	?	16µM	-88
CC(=O)N1c2ccc(S(=O)(=O)NCC3CCC(C(=O)Nc4ccc(C)cn4)CC3)cc2CC1C (configuration not stated)	?	.	?	?	?
Cc1ccc(C(=O)Nn2cnc3ccccc3c2=O)cc1C	.	.	.	.	.
O=C(NNC(=O)C1CCN(S(=O)(=O)c2ccccc2)CC1)c1ccccc1O	?	?	25.9µM	7.31µM	.
Cc1cc(C)c(NC(=O)Nc2ccc3c(c2)OCO3)c(C)c1	.	.	?	12µM	.
CC(CNC(=O)Cn1ccc2cc(S(=O)(=O)N3CCCC3)ccc21)c1ccccc1 (configuration not stated)	.	.	23.1µM	18.4µM	.
Cn1c2ccccc2c2cnn(CC(=O)N3CCN(c4cccc(C(F)(F)F)c4)CC3)c(=O)c21	/	/	.	.	/
CSc1nnc(NC(=O)c2cccc(S(=O)(=O)N3CCOCC3)c2)s1	.	.	.	.	.
O=C(CNS(=O)(=O)c1cccs1)N1CCN(c2cccc(C(F)(F)F)c2)CC1	/	/	21µM	16µM	/
CCCCn1cnc2c(SCc3cccc(F)c3)nc(N)nc21	.	.	?	.	.
CCc1ccc2oc(C(=O)Nc3cccnc3)c(C)c2c1	.	.	23µM	16µM	.
CCOC(=O)CNC(c1ccccc1)c1cc(Br)ccc1NC(=O)OCC (configuration not stated)	.	.	?	?	.
CC(C)c1cc(C(=O)N2CCCC(CCC(=O)N3CCN(c4ccccn4)CC3)C2)no1 (configuration not stated)	.	.	23.1µM	23.1µM	.
CC1(Cc2cccc(C(F)(F)F)c2)C(=O)Nc2c(Cl)cccc21 (configuration not stated)	.	.	?	?	.
Fc1ccc(CN2CCN(c3ncnc4scc(-c5ccc(F)cc5)c34)CC2)cc1	?	?	23µM	16µM	.
Cc1ccc(NC(=O)C2CCC2)cc1S(=O)(=O)N1CCCCCC1	.	.	25.9µM	?	.
c1ccc(NC2=NCCN2CCCC2CCCC2)cc1	.	.	?	?	.
COc1ccc2oc(=O)c(-c3csc(Nc4ccc(O)cc4)n3)cc2c1	?	?	5.8µM	3.26µM	-91.1
CCOC(=O)[C@]12CCC=C1N(Cc1ccc3c(c1)OCO3)C(=O)[C@H](CC(=O)N1CCCCC1)C2	.	.	?	?	.
Cn1c(=O)oc2cc(S(=O)(=O)N3CCCC(C(=O)NCCc4ccccc4)C3)ccc21 (configuration not stated)	/	/	.	.	/
Cc1cc(C)cc(NC(=O)CCc2c(C)nn(-c3ccc(N4CCCC4)nn3)c2C)c1	/	/	26µM	21µM	/
Cc1nccn1CC(O)COc1ccc(Cl)cc1Cl (configuration not stated)	?	.	15µM	?	.
Cc1ccc(CNC(=O)C23CN(Cc4ccccc4)CC2C(c2cccc([N+](=O)[O-])c2)=NO3)cc1 (configuration not stated)	.	.	21µM	?	.
OC1CCN(Cc2ccc3c(c2)CN(C/C=C/c2ccco2)CCO3)CC1	/	/	.	.[9.04 µM]	/
SMILES	HT1080-NT tox	HT1080 IDH1KD tx	DT40 TDP1 no CPT	TDP1 cell CPT	IL-1B inflam inh
O=C(NCc1ccccn1)c1ccc2c(c1)N(Cc1ccccc1)CCS2	.	.	?	?	.
COC1OC(CO)C(N(C)C(C)=O)C1O (configuration not stated)	.	.	.	.	.
COc1ccc(S(=O)(=O)N(C)c2ccc(C(=O)N3CCCCC3)cc2)cc1	.	.	14.6µM	?	.
Clc1cccc(N2CCN(c3nnnn3-c3ccccc3)CC2)c1	.	.	.	.	.
O=C(CCCn1c(=S)[nH]c2cc3c(cc2c1=O)OCO3)N1CCN(c2ccc(Cl)cc2)CC1	.	.	18.4µM	?	.
CCC(C(=O)Nc1cc(-c2nc3cccnc3s2)ccc1C)c1ccccc1 (configuration not stated)	/	/	20.6µM	?	/
Cc1cccc(/C=N/NC(=O)c2cc(-c3cccnc3)nc3c2c(C)nn3-c2ccccc2)c1	.	.	23µM	?	.
Cc1cnc(C(=O)OCC(=O)N(Cc2ccccc2)C(C)(C)C)cn1	.	.	.	.	.
CNC(=S)N/N=C/c1c(C)cccc1Cl	.	.	?	?	.
O=C(NC(Cc1ccccc1)C(=O)O)/C(=C/c1ccc([N+](=O)[O-])cc1)NC(=O)c1ccccc1 (configuration not stated)	.	.	.	.	.
Cc1ccc(S(=O)(=O)N2CCCCC2CCNC(=O)C(=O)NCc2cccnc2)cc1 (configuration not stated)	?	?	18µM	21µM	.
COc1cc(C=C2Cc3ccccc3C2=O)cc(OC)c1OC	.	.	8.2µM	16µM	.
O=C(NCCCN1CCN(c2ccc(F)cc2)CC1)c1cc2c(Cl)nc3ccccc3c2s1	/	/	4.6µM	7.3µM	/
CC(=O)NCCNc1ncnc2ccc(-c3cccc(NS(C)(=O)=O)c3)cc12	/	/	.	?	/
CCCCN(CC)C(=O)CCn1c(=O)c2cccn2c2cccnc21	/	/	18µM	?	/
O=C(Cc1cccc([N+](=O)[O-])c1)NCc1nc2cccnc2n1Cc1ccc(F)cc1	/	/	.	.	/
CC1(Cc2ccc3c(c2)OCO3)C(=O)Nc2ccc(-c3cccc(C(F)(F)F)c3)cc21 (configuration not stated)	?	?	20.6µM	23.1µM	?
CCOC(=O)c1c(-c2ccccc2)c2cc(OC)ccc2n1CCCN(C)C	.	.	?	?	-50
O=C(Nc1nc2ccccc2[nH]1)c1cc(F)cc(F)c1	?	?	?	.	.
O=C(NC(=S)NNC(=O)c1ccco1)c1ccccc1	.	?	16.4µM	?	.
O=C(Nc1ccc(F)c(Cl)c1)C1CC2CCC1C2 (configuration not stated)	.	.	?	.	.
COC(=O)CCC(C)C1CCC2C3CCC4CC(O)CCC4(C)C3=CC(=O)C12C (configuration not stated)	.	.	?	?	-53
COc1cccc(NC(=O)Cn2c(=O)n(-c3ccc(C)cc3)c(=O)c3ccc(C(=O)NCc4ccco4)cc32)c1	/	/	?	16.4µM	/
Cn1c(N)c(C(=O)CCl)c(=O)n(Cc2ccccc2)c1=O	.	.	5.8µM	2.3µM	-97
CCC1SC(C)C/C(=N/NC(N)=O)C1C (configuration not stated)	.	.	.	.	.
Cc1ccc(S(=O)(=O)N2C[C@H]3[C@H]4C(=O)N(c5ccccc5)C(=O)[C@H]4C[C@H](OC(=O)NCC4CCCCC4)[C@@]3(O)C2)cc1	.	.	.	.	.
O=C(COC(=O)c1c2c(nc3ccccc13)/C(=C\c1ccco1)CC2)NC1CCCC1	.	.	23.1µM	16.4µM	.
COc1ccc2oc(C(=O)OC(C)C(=O)N3CCC(C)CC3)c(C)c2c1 (configuration not stated)	.	.	15µM	?	.
O=C(NNc1ccccc1[N+](=O)[O-])Nc1ccc(F)cc1	.	.	.	?	.

High-throughput results from PubChem BioAssay.
